Bioassay records (PubChem)
A selection: hits, their analogues and other compounds. The true share with any hit is near 6%.
D1 PAM = potentiators of human D1 dopamine receptor. P21728. HEK293 TREx D1 cells, calcium flux, dopamine EC20 potentiation. potentiation, % at 10 µM. 0.036% of 360,000 active; in the data active = potentiation above about 30%
D3 ag = agonists of human D3 dopamine receptor; P35462; D3R DiscoveRx beta-arrestin cells, luminescence, 90 min; max activation, %; 0.58% of 410,000 active; in the data active = max activation above about 30%
Target sequence (P35462 whole entry, looked up): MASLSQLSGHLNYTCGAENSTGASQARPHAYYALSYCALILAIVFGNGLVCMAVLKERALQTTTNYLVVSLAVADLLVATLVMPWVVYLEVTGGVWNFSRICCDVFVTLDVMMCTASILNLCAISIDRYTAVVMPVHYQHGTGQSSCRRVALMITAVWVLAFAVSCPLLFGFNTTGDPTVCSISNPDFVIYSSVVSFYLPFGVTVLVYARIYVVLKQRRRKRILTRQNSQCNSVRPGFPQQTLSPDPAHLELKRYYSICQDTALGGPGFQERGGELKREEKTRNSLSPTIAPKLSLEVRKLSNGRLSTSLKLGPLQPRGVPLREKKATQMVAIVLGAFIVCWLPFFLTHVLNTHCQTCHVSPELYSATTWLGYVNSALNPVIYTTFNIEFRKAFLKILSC
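Agonist-mode cell screen: cells plated at 1500/well and incubated overnight at 37 °C, then exposed to library compounds for 90 min at 37 °C. Detection reagent was added for 30–60 min at room temperature, and luminescence was read.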
D1 agonist = human D1 receptor agonism; 1% of 360,000 active; AID 504660; activation, % at 2 µM; P21728; HEK293 T-REx D1 cells, calcium flux, agonist mode; in the data active = activation above about 30%
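Tetracycline-induced HEK293 TREx D1 cells, force-coupled to calcium signalling, were dye-loaded with a no-wash calcium kit. Compound was pin-added after a 10 s baseline. Fluorescence was read kinetically at 1 cycle/s for 180 s, with calcium rises flagged as agonism.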
D1 antag = antagonists of human D1 dopamine receptor. HEK293 TREx D1 cells, calcium flux, dopamine EC80; active compounds read low. activity change, negative = inhibition, % at 10 µM. 3.2% of 360,000 active. AID 504652; in the data active = activity change below about -30%
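Tetracycline-induced HEK293 T-REx cells with force-coupled D1 receptor were loaded with a no-wash calcium dye. Compound was added after a 10 s baseline and read kinetically for 180 s; EC80 dopamine was then added and calcium flux followed another 180 s.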
DRD3 antagonist = antagonists of human D3 dopamine receptor; P35462; D3R cells, DiscoveRx beta-arrestin luminescence, antagonist mode; active compounds read low; max response, negative = inhibition, %; 2.5% of 360,000 active; AID 652054; in the data active = max response below about -50%; inconclusive = no clear call, values can overlap the other calls
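Cells expressing the human receptor were seeded at 1500 cells/well, incubated overnight at 37 degrees C in 5% CO2, then exposed to library compounds with dopamine controls for 90 minutes at 37 degrees C before luminescent detection.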
Of the large screens only hits and unclear results are named; the others gave an inactive call.

O=C1CCSC2=C1SCc1sccc12	none (no result: D1 PAM, D1 agonist, D1 antag)
COc1ccccc1N1CCN(CC(=O)NCc2ccc(Cl)cc2)CC1	DRD3 antagonist -70
CCCCC(=O)N(C)c1c(C)nc2ccc(C(=O)N(C)CCN(C)C)cn12	none (no result: D1 PAM, D1 agonist, D1 antag)
O=C(Nc1ccc(Oc2ccccc2)nc1)C1CCN(Cc2ccccc2)CC1	none
CCc1ccc(-n2c(=O)c3cccnc3n2CC(=O)Nc2ccccc2C(F)(F)F)cc1	D1 antag -44 (no result: DRD3 antagonist)
Cc1ccc(CNC(C)c2ccccc2)cc1 (configuration not stated)	DRD3 antagonist -55
COc1ccc(C)c(NC(=O)C2CC(=O)NC3=C2C(=O)CCC3)c1 (configuration not stated)	none
CN(C)CCN1CCN(C2CN(Cc3cn(Cc4ccc(Cl)cc4)nn3)S(=O)(=O)C2)CC1 (configuration not stated)	DRD3 antagonist -51 (no result: D1 PAM, D1 agonist, D1 antag)
Cc1cccc(N(CC(=O)NCc2ccco2)S(=O)(=O)c2ccccc2)c1	none (no result: D1 PAM, D1 agonist, D1 antag)
CCC1CCC(N2CCN(c3ccccc3F)CC2)CC1 (configuration not stated)	DRD3 antagonist -77
CC1(C)C=Cc2c(ccc3c2OC[C@H](c2ccc(O)cc2O)C3)O1	none
CCCN(c1ccccc1F)S(=O)(=O)c1cc(-c2cc(C)no2)ccc1OC	D1 antag -46
Cc1oc(-c2ccc(C(=O)Nc3ccccc3F)cc2)nc1COc1ccccc1	none (no result: DRD3 antagonist)
Cc1ccc(N2CC(c3nnc(NC(=O)c4ccco4)s3)CC2=O)cc1Cl (configuration not stated)	none (no result: DRD3 antagonist)
CCCCNC(=S)N/N=C1\C(=O)c2cccc3cccc1c23	none
COc1ccccc1-c1cnc(C(O)c2cc(C)c(OC)c(C)c2)[nH]1 (configuration not stated)	none (no result: D1 PAM, D1 agonist, D1 antag)
CNC(=O)OCc1cocc1COC(=O)NC	none (no result: D1 PAM, D1 agonist, D1 antag)
CC(C)C(C(=O)OCC(=O)c1ccccc1)N1C(=O)C2C3C=CC(C3)C2C1=O (configuration not stated)	none
CN1C(=O)N(C)C2(c3ccccc3)N(C)C(=O)NC12c1ccccc1 (configuration not stated)	DRD3 antagonist -57.4
CCOC(=O)c1c(Nc2ccc(F)cc2)nnc(-c2ccccc2)c1-c1ccccc1	none (no result: DRD3 antagonist)
CC(=O)Nc1nnc(SCc2cc(=O)c3cccc(Cl)c3[nH]2)s1	none (no result: DRD3 antagonist)
O=C(O)Cc1cc(F)c(S(=O)(=O)N2CCN(S(=O)(=O)c3ccc4c(c3)OCCO4)CC2)cc1F	D1 antag -42.0 (no result: D3 ag, DRD3 antagonist)
COc1cccc(-c2nc(Cn3c(=O)cc(C)c4c(C)nn(-c5ccccc5)c43)c(C)o2)c1OC	none (no result: DRD3 antagonist)
Cc1cc(=O)n2cc(-c3ccccc3)nc2[nH]1	none
CCOC(=O)c1sc(=S)n(C)c1C	none
O=C1NC[C@@H](CCCCN2C[C@H](Cc3ccc(O)cc3)N(CCC3CCCCC3)C(=O)C2=O)N(CC2CCCCC2)C1=O	DRD3 antagonist -63 (no result: D1 PAM, D1 agonist, D1 antag)
CCOC(=O)c1oc2ccc(CNC3CCCCC3)c(Cl)c2c1C	DRD3 antagonist -86.4
c1ccc(Nc2nc(N3CCOCC3)nc(N3CCOCC3)n2)cc1	DRD3 antagonist inconclusive
COc1ccc(-c2onc(C)c2C)cc1S(=O)(=O)N1CCc2ccccc21	none (no result: DRD3 antagonist)
NC(=O)N[C@@H](CCC(=O)O)C(=O)O	none (no result: D1 PAM, D1 agonist, D1 antag, DRD3 antagonist)
CC(C)COc1ccc(C(=O)Nc2onc3c2CCCC3)cc1	D1 antag -44.9 (no result: DRD3 antagonist)
C=C1CCC2[C@](C)(CO)[C@H](O)CC[C@@]2(C)[C@@H]1/C=C/C1=CCOC1=O (some centres not stated)	D1 antag -65.8
CC1CC(C)CN(CCOCCSc2ccccc2)C1 (configuration not stated)	D1 antag -38, DRD3 antagonist -73
COC(=O)[C@H]1C[C@@]2(O)CN(S(=O)(=O)c3ccc(C)cc3)C[C@@]2(OC(=O)NC2CCCC2)C[C@H]1C(=O)OC	none (no result: D1 PAM, D1 agonist, D1 antag)
Cn1c(-c2c(N)n(CCCc3ccccc3)c3nc4ccccc4nc23)nc2ccccc21	D1 agonist 52
COc1ccccc1N1CCN(CCCOc2ccc(F)cc2)CC1	DRD3 antagonist -90.7
CCCCCNc1nc(N2CCCC2)c2c(c1C#N)CCN(C)C2	DRD3 antagonist -66
C=CCN1CCc2nc(N)sc2CC1	D3 ag 93
CC1CCCN(S(=O)(=O)c2ccc(S(=O)(=O)N3CCC4(CC3)OCCO4)cc2)C1 (configuration not stated)	none
COc1cccc(C(C)(O)c2nc(/C=C/c3ccccc3)cs2)c1 (configuration not stated)	DRD3 antagonist -61 (no result: D1 PAM, D1 agonist, D1 antag)
COc1ccc(NCC(=O)NN=C2CCS(=O)(=O)c3ccc(F)cc32)cc1	none (no result: D1 PAM, D1 agonist, D1 antag)
COC(=O)c1c(NC(=O)COc2ccc(C)cc2Br)sc2c1CCCC2	none (no result: DRD3 antagonist)
O=C1COc2ccc(C(=O)COC(=O)c3ccccc3F)cc2N1	DRD3 antagonist -50.8 (no result: D1 PAM, D1 agonist, D1 antag)
COc1ccccc1N(CC(=O)NCCSc1ccccc1)S(=O)(=O)c1ccc(C)cc1	D1 agonist 31 (no result: DRD3 antagonist)
Nc1nc2c(c(=O)[nH]1)N(C=O)C(CNc1ccc(C(=O)N[C@@H](CCC(=O)O)C(=O)O)cc1)CN2 (some centres not stated)	none (no result: D1 PAM, D1 agonist, D1 antag, DRD3 antagonist)
CC1=C(C(=O)NCc2cccc(Cl)c2)C2(CCCCCC2)OC1=O	D1 antag -31 (no result: DRD3 antagonist)
COc1cnc(-c2cccc(C(F)(F)F)c2)c(NC(=O)c2cc3ccccc3s2)n1	none (no result: D1 PAM, D1 agonist, D1 antag)
O=C(N[C@@H](Cc1ccccc1)C(=O)OCc1ccccc1)c1nc[nH]c1C(=O)NCc1ccccc1	DRD3 antagonist -75
O=c1c2cc(NC(=S)NCCN3CCCCCC3)ccc2nc2n1CCCCC2	none
Cc1ccc(CSc2nc3cccnc3n2Cc2ccc(C(=O)NC3CCCCC3)cc2)cc1	none (no result: DRD3 antagonist)
CCS(=O)(=O)N1CCC(C(=O)NCCCN2CCN(c3ccccc3F)CC2)CC1	D3 ag 40, D1 antag -75, DRD3 antagonist -52
CCN(CC)C(=S)S	none (no result: D1 PAM, D1 agonist, D1 antag, DRD3 antagonist)
CCOc1cccc(NC(=O)C2CC(=O)N(C)C2)c1 (configuration not stated)	DRD3 antagonist -76.9
Cc1ccc(NC(=O)C2=C(c3ccccc3)S(=O)(=O)CCS2(=O)=O)cc1	DRD3 antagonist -71
O=C(c1cc2ccccc2o1)N1CCN(CCOc2ccccc2)CC1	D3 ag 58
Nc1c(C(=O)c2ccccc2)sc2nsc(SCCN3CCCC3)c12	D1 agonist 167, D1 antag -34
O=C1c2cc(S(=O)(=O)NCCCO)ccc2-c2ccc(S(=O)(=O)NCCCO)cc21	DRD3 antagonist -51
CCO[C@@H]1OC(C(=O)NC2CC2)=C[C@H](c2ccc(Br)cc2)[C@H]1CCCO	none
CC(=O)Nc1c(NC(C)C)c2ccccc2oc1=O	none
C=CCNC(=O)CN(c1ccc(F)cc1)S(=O)(=O)c1ccc(OC)cc1	D1 antag -49
CCO[C@@H]1OC(C(=O)N2CCN(Cc3ccc4c(c3)OCO4)CC2)=C[C@H](c2ccc(Br)cc2)[C@H]1CCCO	DRD3 antagonist -98.3
CC(C)CNC(=S)NNC(=O)c1csc2ccccc12	DRD3 antagonist -66
COc1cc(C(C)=O)ccc1OCC(O)CN1CCN(c2ccc(C)cc2C)CC1 (configuration not stated)	D1 antag -39, DRD3 antagonist -67
COc1cccc(N2CCN(S(=O)(=O)c3cn(C)c(C)n3)CC2)c1	none (no result: DRD3 antagonist)
Cc1ccc(NS(=O)(=O)c2cccc(C(=O)NCC(c3ccco3)N3CCCC3)c2)cc1 (configuration not stated)	D1 agonist 44.1, DRD3 antagonist inconclusive (no result: D1 PAM)
COc1ccccc1CN1CCN(C2CCN(C(=O)NC(C)C)CC2)C(=O)C1=O	none (no result: DRD3 antagonist)
COC1=C/C(=C/c2c(N)n3nc(CC(=O)N4CCCC4)sc3nc2=O)C=CC1=O	none
CC1=C/C(=C\C=C(C#N)C#N)N(C)c2ccccc21	D1 agonist 45.4, D1 antag -34.5
